Experimental data: PubChem BioAssay
Values joined by “and” are separate entries in the source; they are usually repeats but may differ in a detail not shown here. Equal entries are not always repeated. Active and inactive are the calls of the source.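 Rule for the calls, unless noted: active = thallium flux through the channel raised or lowered by more than 3 SD from vehicle-only wells, actives on both sides; inactive = the rest.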

Assays:
[1] = liver-stage malaria parasite growth inhibition, primary screen, cell-based, HepG2, luciferase luminescence, HepG2 viability (AID 624349; in the data active = parasite load remaining mostly below about 12%, no sharp cut-off; inactive = mostly above about 10%;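 note: 100% = mean of DMSO negative control wells on the same plate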); conditions: P. berghei liver stage in HepG2, luciferase luminescence, concentration not given here; parasite load remaining: stronger effect = lower value; viability: measured here: HepG2 viability without parasites
[2] = differential killing of epithelial or mesenchymal cells, primary screen, imaging, PC-3E GFP, TEM4-18 mCherry, co-culture (AID 1345086;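 active = compounds killing one labelled cell type while sparing the other, by normalised counts and ratio limits, not self-fluorescent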;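 note: cells exposed to compound for 72 h before imaging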;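 for red/green cell ratio (normalised): normalised mesenchymal count divided by normalised epithelial count so high means epithelial killing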); conditions: imaging cell counts, at 1 µM
[3] = sensitizers of A549 cells to miR-34 induction, primary screen, imaging, A549 dox-inducible miR-34, nuclei and caspase counts (AID 1347080;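 active = compounds whose cell count with miR-34 switched on is under 0.7 times the count with it off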); conditions: A549 miR-34 inducible, Hoechst nuclei count, 48 h
F380Y = assay: modulators of BK channel variants, profiling panel, selectivity assay, cell-based, U2OS BacMam, thallium flux, beta subunits (AID 1259406); conditions: at 30 µM;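 note: initial slope of Thallos dye fluorescence rise after thallium is added; log ratio against the mean of 0.3% DMSO vehicle wells on the same plate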
F380Y/beta1 = assay: as above; conditions: at 30 µM
F380Y/beta2Delta = assay: as above; conditions: at 30 µM
F380Y/beta4 = assay: as above; conditions: at 30 µM
[4] = target: Calcium-activated potassium channel subunit alpha-1 (Homo sapiens) + Leucine-rich repeat-containing protein 26 (Homo sapiens) (UniProt Q12791+Q2I0M4); assay: as above; conditions: F380Y/Slo1WT/gamma1, at 30 µM
R275C = assay: as above; conditions: at 30 µM
R275C/beta1 = assay: as above; conditions: at 30 µM
R275C/beta2Delta = assay: as above; conditions: at 30 µM
R275C/beta4 = assay: as above; conditions: at 30 µM
R275C/Slo1WT/beta2 = assay: as above; conditions: at 30 µM
[5] = Cy5 fluorescence interference with SSB-bound oligo, artefact control for HCV NS3 helicase inhibitor project, biochemical, NIH Clinical Collection, E. coli SSB (AID 743268; call rule not given here)
[6] = system: Hepatitis C virus NS3 helicase; assay: HCV NS3 helicase inhibitors, primary screen, biochemical, fluorescence polarization, NIH Clinical Collection (AID 743270; call rule not given here); conditions: NS3 helicase binding to Cy5-dT15 DNA, stronger effect = higher value, concentration not given here
[7] = target: Single-stranded DNA-binding protein (Escherichia coli (strain K12)) (UniProt P0AGE0); assay: E. coli SSB displacement from DNA, counter-screen for HCV NS3 helicase inhibitor project, biochemical, fluorescence polarization, NIH Clinical Collection (AID 743271; in the data active = inhibition above about 28%); conditions: stronger effect = higher value, concentration not given here
[8] = fluorescence interference in NS3h assay format, artefact control for HCV NS3 helicase inhibitor project, biochemical, NIH Clinical Collection (AID 743272; call rule not given here;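 note: HCV NS3 helicase with a Cy5 labelled single stranded DNA probe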); conditions: fluorescence interference counterscreen, stronger effect = lower value
[9] = modulation of C. elegans fzo-1 (AID 1259413; call rule not given here;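 note: fzo-1 mutant C. elegans worms in liquid wells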); conditions: C. elegans fzo-1 modulator screen, mean read-out; stronger effect = higher value
[10] = survival rescue of mitochondrial mutant cells in low glucose, primary screen, MELAS cybrids, Rieske KO mouse fibroblasts, CellTiter-Glo (AID 1508586;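 active = mean z-score across replicates of 1.96 or higher in either the MELAS or the Rieske mutant cell line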;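 note: z relative to plate mean and SD of compound and empty wells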)
[11] = stronger effect = lower value, cell number ratio, induced over uninduced
[12] = measured here: relative caspase fold change +Dox/-Dox
[13] = measured here: total cells with miR-34 induction, stronger effect = lower value
[14] = measured here: total cells without miR-34 induction
[15] = MELAS cybrid survival, CellTiter-Glo 48 h, stronger effect = higher value
[16] = Rieske KO mouse fibroblast survival, CellTiter-Glo 72 h

Chain of Calcium-activated potassium channel subunit alpha-1 (Homo sapiens) + Leucine-rich repeat-containing protein 26 (Homo sapiens) (Q2I0M4 whole entry, looked up, one chain of several): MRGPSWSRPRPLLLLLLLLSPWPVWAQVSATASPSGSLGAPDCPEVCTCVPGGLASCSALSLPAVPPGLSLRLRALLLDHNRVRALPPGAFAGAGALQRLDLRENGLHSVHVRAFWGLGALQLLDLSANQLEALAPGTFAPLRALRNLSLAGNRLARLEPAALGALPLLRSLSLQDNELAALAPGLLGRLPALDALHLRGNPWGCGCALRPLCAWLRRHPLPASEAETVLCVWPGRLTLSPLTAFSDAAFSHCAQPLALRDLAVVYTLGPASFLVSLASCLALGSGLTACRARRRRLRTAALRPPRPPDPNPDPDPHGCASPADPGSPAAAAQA

C[n+]1ccccc1C=NO
13300: cell count [3, 14]
11500: cell count [3, 13]
127%: viability [1]
inactive: parasite load remaining [1] 51.7% | red/green cell ratio (normalised) ([2]; actives lie on both sides, counts scaled to control wells, 1 = unselective) 1.01 | fold change [3, 11] 0.861 | log fold change Tl+ flux (F380Y) -0.0173 | log fold change Tl+ flux (F380Y/beta1) 0.0118 | log fold change Tl+ flux (F380Y/beta2Delta) -0.00109 | log fold change Tl+ flux (F380Y/beta4) -0.0377 | log fold change Tl+ flux [4] -0.000474 | log fold change Tl+ flux (R275C) -0.00984 | log fold change Tl+ flux (R275C/beta1) 0.0135 | log fold change Tl+ flux (R275C/beta2Delta) 0.00623 | log fold change Tl+ flux (R275C/beta4) -0.0487 | log fold change Tl+ flux (R275C/Slo1WT/beta2) -0.0159
1: normalised cell number ([2]; measured here: epithelial PC-3E GFP cell survival)
1.02: normalised cell number ([2]; measured here: mesenchymal TEM4-18 mCherry cell survival)
4.73: fold change [3, 12]

CCC[C@@H]1C[C@@H](C(=O)N[C@H]([C@@H](C)O)[C@H]2O[C@H](SC)[C@H](O)[C@@H](O)C2O)N(C)C1 (stereo partly drawn)
91%: viability [1]
inactive: parasite load remaining [1] 97.8% | fluorescence ratio [5] 0.98 | inhibition [6] -5% | inhibition [7] -3.53% | fluorescence ratio [8] 1.03 | mean signal [9] 237 | log fold change Tl+ flux (F380Y) 0.0293 | log fold change Tl+ flux (F380Y/beta1) -0.0324 | log fold change Tl+ flux (F380Y/beta2Delta) 0.0245 | log fold change Tl+ flux (F380Y/beta4) 0.0251 | log fold change Tl+ flux [4] 0.0541 | log fold change Tl+ flux (R275C) -0.0022 | log fold change Tl+ flux (R275C/beta1) -0.0579 | log fold change Tl+ flux (R275C/beta2Delta) -0.0468 | log fold change Tl+ flux (R275C/beta4) -0.0617 | log fold change Tl+ flux (R275C/Slo1WT/beta2) -0.0428

O=c1[nH]c(=O)n(C2CC(O)C(CO)O2)cc1F (stereo not drawn)
0.487: z-score [10, 16]
2970 and 2380: cell count [3, 13]
115%: viability [1]
inactive: parasite load remaining [1] 68.3% | fluorescence ratio [5] 1.03 | inhibition [6] -1.36% | inhibition [7] 1.81% | fluorescence ratio [8] 1.04 | fold change [3, 11] 1.17 and 1.12 | z-score [10, 15] -0.408 | log fold change Tl+ flux (F380Y) -0.00405 | log fold change Tl+ flux (F380Y/beta1) 0.0394 | log fold change Tl+ flux (F380Y/beta2Delta) 0.0245 | log fold change Tl+ flux (F380Y/beta4) 0.0173 | log fold change Tl+ flux [4] -0.00699 | log fold change Tl+ flux (R275C) 0.0218 | log fold change Tl+ flux (R275C/beta1) 0.000317 | log fold change Tl+ flux (R275C/beta2Delta) 0.0028 | log fold change Tl+ flux (R275C/beta4) -0.0029
active: log fold change Tl+ flux (R275C/Slo1WT/beta2) -0.136
3.66 and 0.771: fold change [3, 12]
2550 and 2130: cell count [3, 14]

CC(=CCC1=C(C)C(=O)c2ccccc2C1=O)CCCC(C)CCCC(C)CCCC(C)C (stereo not drawn)
7560: cell count [3, 13]
2.78: fold change [3, 12]
inactive: parasite load remaining [1] 49.5% | fluorescence ratio [5] 1.04 | inhibition [6] -1.36% | inhibition [7] 3.34% | fluorescence ratio [8] 0.97 | fold change [3, 11] 1.25 | log fold change Tl+ flux (F380Y) -0.0115 | log fold change Tl+ flux (F380Y/beta1) 0.045 | log fold change Tl+ flux (F380Y/beta2Delta) 0.0296 | log fold change Tl+ flux (F380Y/beta4) 0.0448 | log fold change Tl+ flux [4] 0.0507 | log fold change Tl+ flux (R275C) 0.0242 | log fold change Tl+ flux (R275C/beta1) 0.0513 | log fold change Tl+ flux (R275C/beta2Delta) 0.0188 | log fold change Tl+ flux (R275C/beta4) 0.0575 | log fold change Tl+ flux (R275C/Slo1WT/beta2) -0.0288
6060: cell count [3, 14]
97.8%: viability [1]

CN1C2CCC1CC(OC(c1ccccc1)c1ccccc1)C2 (stereo not drawn)
81.7% and 71.5% and 99.9%: viability [1]
inactive: parasite load remaining [1] 25.8% and 92.2% and 42.8% | fluorescence ratio [5] 1.04 | inhibition [6] -5.91% | inhibition [7] -4.29% | fluorescence ratio [8] 1.01 | mean signal [9] 197 | z-score [10, 15] -0.325 | log fold change Tl+ flux (F380Y/beta1) 0.0778 | log fold change Tl+ flux [4] 0.00637 | log fold change Tl+ flux (R275C) -0.0804 | log fold change Tl+ flux (R275C/beta2Delta) 0.0793 | log fold change Tl+ flux (R275C/Slo1WT/beta2) 0.0196
active: log fold change Tl+ flux (F380Y) 0.117 | log fold change Tl+ flux (F380Y/beta2Delta) 0.124 | log fold change Tl+ flux (F380Y/beta4) 0.212 | log fold change Tl+ flux (R275C/beta1) 0.237 | log fold change Tl+ flux (R275C/beta4) 0.252
-0.171: z-score [10, 16]

CC1CC2C3CCC4=CC(=O)C=CC4(C)[C@@]3(Cl)C(O)CC2(C)C1(O)C(=O)CO (stereo partly drawn)
1.07: fold change [3, 12]
67.8%: viability [1]
inactive: parasite load remaining [1] 68.1% | fluorescence ratio [5] 0.98 | inhibition [6] -0.22% | inhibition [7] -1.97% | fluorescence ratio [8] 0.95 | mean signal [9] 282 | fold change [3, 11] 0.839 | log fold change Tl+ flux (F380Y) 0.104 | log fold change Tl+ flux (F380Y/beta2Delta) -0.00287 | log fold change Tl+ flux (F380Y/beta4) 0.0497 | log fold change Tl+ flux [4] 0.0373 | log fold change Tl+ flux (R275C) -0.0315 | log fold change Tl+ flux (R275C/beta2Delta) 0.0411 | log fold change Tl+ flux (R275C/beta4) 0.0585 | log fold change Tl+ flux (R275C/Slo1WT/beta2) 0.0245
7120: cell count [3, 13]
8490: cell count [3, 14]
active: log fold change Tl+ flux (F380Y/beta1) 0.0975 | log fold change Tl+ flux (R275C/beta1) 0.106
